Bioassay records as filed in PubChem BioAssay.
MCF10A rerep: induces DNA re-replication in MCF 10a normal breast cells | MCF 10A DNA re-replication, Hoechst nuclear intensity, 48 h | Potency, µM (doses to about 46.1 µM), without a hit: at the top dose activity, positive = re-replication, usual class: activators | actives 2.9% (n = 350,000) | AID 624296; further: potency means the concentration at half of the fitted maximal effect; % of control where 0% means no effect; nearly all actives have a fitted effect of over 50% in size
TDP1 cell noCPT: qHTS for Inhibitors of human tyrosyl-DNA phosphodiesterase 1 (TDP1): qHTS in cells in absence of CPT | AID 686978, 2013 | actives 15% (n = 420,000) | DT40 Tdp1-/- hTDP1 cells, no CPT, ATP luminescence, 48 h | Potency, µM (doses to about 46.2 µM), without a hit: at the top dose activity change, negative = growth inhibition, most hits filed as inhibitors; further: potency means the concentration at half of the fitted maximal effect; on the % scale 0 is the no-effect control and ±100 the full control effect; nearly all actives have a fitted effect of over 55% in size
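Stably hTDP1-transfected Tdp1-null chicken DT40 cells were treated with library compounds minus camptothecin and grown for at least 48 hr at 37 °C, after which cellular ATP was quantified by luminescence.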
IL1B secr inh: inhibitors of inflammasome signaling (IL-1 beta secretion). THP-1 LPS/ATP IL-1B secretion, AlphaLISA, 16 h; stronger effect = lower value. activity change, % at 57.5 µM. actives 4.7% (n = 360,000). AID 743279; in the data active means activity change below about -50%; inconclusive means mostly about -30% to -49%; further: on the % scale 0 is the no-effect control and ±100 the full control effect
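THP-1 cells pretreated 1 hr with compounds (up to 57.5 uM final), then stimulated with LPS (250 ng/mL final) plus ATP (1.25 mM final); secreted IL-1B measured by AlphaLISA after 16 hr, decreased signal indicating inhibition.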
SW480 rereplic: inducers of DNA re-replication in SW480 colon cancer cells; SW480 DNA re-replication, Hoechst DNA content imaging, 48 h; Potency, µM (titrated, usually from 46.1 µM), for inactives: top-dose re-replication activation, usual class: activators; actives 1.8% (n = 340,000); AID 624297; further: potency means the concentration at half of the fitted maximal effect; % of control where 0% means no effect; nearly all actives have a fitted effect of over 55% in size
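DNA re-replication was detected as more nuclei of elevated Hoechst intensity after 48 hr exposure to compound (23 nL pinned per well of 250 cells).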
BCR signal inh: blocks chronic active B-cell receptor signaling; Potency, µM (titrated, usually from 46.1 µM), for inactives: at the highest dose activity change, negative = inhibition, actives largely listed as inhibitors; AID 493014; actives 0.05% (n = 340,000); ABC-DLBCL IkBa-CBG/CBR reporter, luminescence ratio, 4 h; active means well fitted inhibition curve with a large enough effect in the signal ratio, with a control signal flat, not every such curve was filed as active; inconclusive means small, poorly fitted or top-dose-only effect, or effect the other way, or a change in a side signal; the % refers to the signal ratio;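 further: potency means the concentration at half of the fitted maximal effect; plate controls were basal doxycycline-induced cells for no effect and cells given 10 µM MG132 for full effect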
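TMD8 ABC-DLBCL cells carrying doxycycline-inducible green luciferase fused to IkappaBalpha plus unfused red luciferase were exposed to compounds (up to 46 uM) for 4 hrs at 37C. Activity came from the overlap-corrected green/red luminescence ratio.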
DT40 TDP1 CPT: DT40-hTDP1 cell growth loss with CPT | chicken DT40 Tdp1-/-;hTDP1 cells + 20 nM CPT, ATP luminescence, 48 h | Potency, µM (series often up to 46.2 µM), inactives show top-dose activity change, negative = growth inhibition, hits mostly inhibitors | actives 12% (n = 420,000) | AID 686979; further: potency means the concentration at half of the fitted maximal effect; on the % scale 0 is the no-effect control and ±100 the full control effect; nearly all actives have a fitted effect of over 55% in size
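Cell growth measured by CellTiter-Glo luminescence after a minimum 48 h, 37 C compound exposure with 20 nM CPT in Tdp1-knockout DT40 cells stably expressing hTDP1, seeded 400/well; qHTS titration format.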
* marks the source's active call; other numbers are inactive results; ? = inconclusive; nt = no result given; [ ] = remark or other dose. An excerpt weighted towards active compounds, which were near 19% of everything screened. Unless noted, the call rests on the fitted dose curve; in most records, active means well fitted curve in the direction sought with a large enough effect; inconclusive means small, poorly fitted or top-dose-only effect, or another doubt; inactive means no such curve, though single readings can be large; an effect the other way counts as inactive or inconclusive.

SMILES	MCF10A rerep	TDP1 cell noCPT	IL1B secr inh	SW480 rereplic	BCR signal inh	DT40 TDP1 CPT
COc1cc(NC(=O)c2ccc(C)cc2)ccc1NC(=O)c1cc2ccccc2o1	23.9%	-26.3%	25.0	3.0%	-1.0%	0.9%
COC(=O)C1=C(C)NC(C)=C(C(=O)OC)C1C(=O)OCC(=O)N1CCCCC1C (centres undefined)	-0.5%	3.0%	3.5	-2.9%	0.1%	0.6%
COc1ccc(OC)c(CNC(=O)c2ccc(C)c(NC(=O)c3nsc4ccccc34)c2)c1	nt	?	nt	nt	nt	18.4µM*
Cc1ccc(C)c(OCc2cc(C(=O)NC(c3ccccn3)C(F)(F)F)no2)c1 (centres undefined)	19.1%	?	?	18.2%	nt	?
NC(=O)c1ccc(NC(=O)COC(=O)CC2Sc3ccccc3NC2=O)cc1 (centres undefined)	-2.3%	-20.4%	35.7	-4.1%	-0.5%	3.5%
COC(=O)CN1C(=O)N/C(=C/c2ccc(C)o2)C1=O	0.6%	6.6%	18.4	-2.3%	-23.9%	-26.4%
CCN(CC(=O)Nc1ccc(OC)cc1)CC(=O)Nc1cccc(S(=O)(=O)N2CCOCC2)c1	nt	?	-7.4	nt	nt	-26.2%
COc1cccc(N2CC(NC(=O)c3cccc(OC)c3OC)CC2=O)c1 (centres undefined)	nt	-4.1%	nt	nt	-18.2%	2.1%
CCOC(=O)c1sc2nc(CC(=O)OC)nc(N3CCN(c4ccc(OC)cc4)CC3)c2c1C	-0.8%	23.1µM*	14.9	-3.2%	?	23.1µM*
CCCC(=O)Nc1ccc(NC(=S)NC(=O)c2ccccc2[N+](=O)[O-])cc1	?	29.1µM*	3.8	?	?	?
CCOC(=O)c1c(NC(=O)C(C)NCc2ccco2)sc2c1CCC(C)C2 (centres undefined)	?	20.6µM*	?	12.8%	4.2%	?
CC1CCN(C(=O)COC(=O)CSc2ccc(C(N)=O)cc2[N+](=O)[O-])CC1	-0.7%	-5.1%	9.9	1.0%	4.9%	-6.0%
O=C(NC1CCCC1)C(c1ccncc1)N(C(=O)Cn1nnc(-c2ccccc2F)n1)c1cccc(F)c1 (centres undefined)	-6.5%	-12.7%	-6.8	-1.1%	-10.0%	-2.1%
OC(c1ccccc1)(c1nc(-c2ccccc2)cs1)C(F)(F)F (centres undefined)	nt	20.6µM*	-29.4	nt	nt	18.4µM*
COc1ccc2[nH]c(=O)c(CN(Cc3cccs3)C(=S)Nc3cccc(C)c3)cc2c1	?	13µM*	-8.7	nt	1.8%	20.6µM*
CCc1ccc2[nH]c(=O)c(CN(CCCN3CCOCC3)C(=O)Nc3cccc(Cl)c3)cc2c1	?	14.6µM*	-62.4*	4.0%[9.22 µM]	?	?
CCN(CC1CCCO1)C(=O)CCc1nnc(CCc2ccccc2)o1 (centres undefined)	nt	-6.9%	-11.7	nt	nt	-4.2%
